Most compounds without a hit are left out; they make up all but 21% or so of the library.
Shiga inhibitor = blocks Shiga toxin action in Vero cells. Vero cells, Shiga toxin protein synthesis inhibition reporter. inhibition, % at 38.7 µM. actives 9.2% (n = 290,000). AID 2315; in the data active = inhibition mostly above about 28%, no sharp cut-off; inactive = mostly below about 43%; also: 0% is about no effect
Pf growth 96h = inhibits malaria parasite growth, 96 h; actives 6.9% (n = 320,000); P. falciparum luciferase reporter growth, 96 h; Potency, µM (titrated, usually from 28.7 µM), for inactives: top-dose activity change, negative = inhibition, usual class: inhibitors; also: potency is read from the fitted curve at half-maximal effect; % is scaled to controls: 0 for no effect and ±100 for the full control effect
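Plates of compound plus infected erythrocytes (2% hematocrit, 0.05% parasitemia final) incubate 96 hours, 37 C, 5% CO2. Detection reagent added; reduced luminescence from the parasites' luciferase reporter flags inhibition.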
Cycloheximide cs = affects cycloheximide protein synthesis inhibition readout, counter-screen | cell reporter, cycloheximide protein synthesis inhibition counterscreen | AID 2314 | actives 12% (n = 300,000) | max response, %; in the data active = max response mostly above about 13%, no sharp cut-off; inactive = mostly below about 14%; also: read at 38.3 µM for the half of the compounds with a filed dose; 0% is about no effect
Pf growth 48h = inhibits P. falciparum growth in the first generation, 48 h; actives 5.9% (n = 310,000); AID 504832; P. falciparum luciferase growth in erythrocytes, 48 h; Potency, µM (top dose mostly 28.7 µM), without a hit: at the top dose activity change, negative = inhibition, most hits filed as inhibitors; also: potency is read from the fitted curve at half-maximal effect; % is scaled to controls: 0 for no effect and ±100 for the full control effect
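Here the parasites carry a stable luciferase gene and grow inside erythrocytes in Albumax-based RPMI medium with compound for one erythrocytic cycle. Activity is scored as loss of luminescent signal.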
* hit, by the source's call; i = inactive; u = inconclusive; x = not tested or not shown; + = active, no number. Unless noted, calls follow the shape of the dose curve; as a rule, active = well fitted inhibition curve with a large enough effect; inconclusive = small, poorly fitted or top-dose-only effect, or another doubt; inactive = no such curve, though single readings can be large or run the other way.

SMILES	Shiga inhibitor	Pf growth 96h	Cycloheximide cs	Pf growth 48h
Cc1cccc(-n2ncc3c(N4CCC5(CC4)OCCO5)ncnc32)c1	49	87%	13*	168%
O=C(O)c1nc(-c2ccccc2)n(-c2ccccc2)n1	13	41%	-2	-8%
O=c1oc2cc(O)ccc2c2c1CCCC2	-4	126%	-1	4%
NC1=NC(=O)/C(=C\c2ccco2)S1	-5	52%	17*	0%
O=C(Nc1nc(-c2ccc(S(=O)(=O)N3CCOCC3)cc2)cs1)c1ccccc1	-9	8.3µM*	-2	8.3µM*
O=S(=O)(Nc1ccc(-c2cn3cccnc3n2)cc1)c1ccccc1	10	-24%	4	u
Cc1ccc(-c2csc(NC(=O)c3ccc(S(=O)(=O)N4CCc5ccccc54)cc3)n2)cc1	-6	13µM*	-1	10µM*
NC(=O)C1CCCN(C(=O)c2ccc(NC(=O)c3cccs3)cc2)C1 (configuration not stated)	x	u	x	-5%
Cc1ccccc1N=C1NC(=O)C(CO)(CO)S1	-14	-35%	-3	-5%
COc1ccc(/C=N/OCC(=O)Nc2nc3ccccc3s2)cc1	+	86%	34*	57%
Cc1ccc(NC(=O)c2cccc(NC(=O)CC3SC(N4CCCCC4)=NC3=O)c2)nc1 (configuration not stated)	x	u	x	-21%
Cc1nn(Cc2ccccc2)c(C)c1/C=N/NC(=O)c1ccccc1O	99*	u	42*	u
COc1ccc(-c2[nH]ncc2-c2ccc(Cl)cc2)c(O)c1	-16	4.1µM*	20	12µM*
Cc1ccc(SC(C)C(=O)N2CCN(c3ccccc3)CC2)cc1 (configuration not stated)	9	8.3µM*	4	27%
Cc1cc(C)c(S(C)(=O)=O)c(Oc2cccc(C(F)(F)F)c2)n1	39	7%	-1	u
Cc1cccc(NC(=O)N2CCc3ccccc3C2)c1C	39*	30%	29*	-2%
CC1(c2ccccc2Cl)NC(=O)N(CC(=O)c2ccc3c(c2)OCO3)C1=O (configuration not stated)	x	2%	x	u
Cc1nc(Nc2ccc(O)cc2)c2c3c(sc2n1)CCCC3	-4	u	2	15µM*
Cc1cc(C(=O)N/N=C/c2cccnc2)c(C)o1	8	-16%	16*	39%
COC(=O)CCC(=O)N(C)CC1CCCN(CCc2cccc(C(F)(F)F)c2)C1 (configuration not stated)	x	u	3	12%
CC(C)CCN1CCN(Cc2ccc(C#CCCO)cc2)CC1CCO (configuration not stated)	-4	12µM*	1	-20%
CN(Cc1cccc(F)c1)CC(O)COCc1ccccc1Cl (configuration not stated)	-6	u	3	-12%
COc1ccc(C(=O)Nc2ccc3nc(N4CCCCC4)cc(C)c3c2)c(OC)c1	-8	12%	-4	3%
CC(C)C(=O)N1CCN(c2ccccc2NC(=O)c2cc([N+](=O)[O-])ccc2N2CCOCC2)CC1	-12	-23%	1	u
O=P(C(=NCCO)NO)(N1CCOCC1)N1CCOCC1	x	28%	2	25%
SMILES	Shiga inhibitor	Pf growth 96h	Cycloheximide cs	Pf growth 48h
COc1cc(NC(=O)CSc2ccc(-c3ccccn3)nn2)cc(OC)c1	10	u	10	u
Cc1ccc2oc(C(=O)NC3CCS(=O)(=O)C3)cc(=O)c2c1 (configuration not stated)	8	u	-2	-1%
CCCn1nc(C(=O)NNC(=O)C2CSC3(C)CCC(=O)N23)c2ccccc2c1=O (configuration not stated)	x	-4%	x	u
Cc1cc(C)cc(NC(=O)N2CCNC(=O)C2CC(=O)Nc2cc(Cl)ccc2Cl)c1 (configuration not stated)	10	u	-5	44%
CCCOc1cccc(C2C(C(=O)c3cccs3)=C(O)C(=O)N2Cc2cccnc2)c1 (configuration not stated)	17	33%	1	u
O=c1oc2ccccc2cc1-c1csc(Nc2nc3c(F)cccc3s2)n1	2	u	5	u
Cc1ncsc1CCOC(=O)c1ccccc1	58*	47%	38*	128%
Clc1ccc(Nc2ccc(Cl)nn2)cc1	48*	35%	13	4%
O=C(OCc1ccc2c(c1)OCO2)c1cccc(S(=O)(=O)N2CCCCC2)c1	-15	-29%	-2	x
S=C(Nc1ccc(Cl)cc1)N1CCCC1	36	42%	30*	15%
Cc1ccc(-c2nc(NC(=O)CSc3cc(C)c4ccccc4n3)ns2)cc1	-9	15µM*	-3	30%
Cn1c(=O)[nH]c(=O)c2c1nc(Br)n2C/C=N/NC(=O)c1ccccc1	55*	34%	39*	7%
COc1ccc(/C=N/N2CCN(c3ccccc3OC)CC2)cc1OC	36	7%	17*	13%
O=C(O)CC/C(=N\Nc1ccc(S(=O)(=O)N2CCOCC2)cc1[N+](=O)[O-])c1cccs1	-2	12µM*	-5	6.6µM*
OCC1CCCN(C(=S)NCCc2ccccc2)C1 (configuration not stated)	36	480%	33*	88%
CCCCN1CC(COc2ccccc2)OC1=O (configuration not stated)	33	2.9µM*	5	2%
O=C(NC1CCCCC1)N1CCN(c2ccc([N+](=O)[O-])cc2)CC1	2	u	1	-14%
Cc1ccc(N(CC(=O)NCc2ccco2)C(=O)CNS(=O)(=O)c2ccccc2)c(C)c1	-8	22%	7	u
COc1cccc(C(=O)Nc2cnc(NC(=O)c3ccco3)cc2C)c1	47*	5.2µM*	16*	12%
O=C(Nc1cc(S(=O)(=O)N2CCCCC2)ccc1N1CCCCC1)C1CC1	4	u	2	10µM*
CCOC(=O)C1=C(C)NC(C)=C(C(=O)OCC)C1/C=C/c1ccccc1	9	u	2	u
C=CCOc1ccc(/C=C/C(=O)OCC(=O)NCC(=O)Nc2c(C)cc(C)cc2C)cc1	x	1%	x	2%

Bioassay records: PubChem, National Center for Advancing Translational Sciences (NCATS)
